# Source: PubChem
# In the library only some 1.3% were active in any assay of this set; here they are far more common.
# COUP-TFII inh: NR2F2 transcriptional activity inhibitors, primary screen, cell-based, luciferase reporter, HEK293T, luminescence | COUP transcription factor 2 (Homo sapiens), P24468 | HEK293T NGFI-A luciferase reporter | inhibition, % at 8.6 µM | 370,000 tested, 0.7% active;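 active = inhibition above a per-plate cutoff, mean inhibition of test wells between control levels plus 3 SD, cut at about 38% in these data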;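 note: cells cotransfected with COUP-TFII expression vector driving the NGFI-A reporter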
# SRC1 inh: SRC1 coactivator transcriptional activity inhibitors, primary screen, cell-based, luminescence; Nuclear receptor coactivator 1 (Homo sapiens), Q15788; HEK293 GAL4-SRC1 luciferase reporter; inhibition, % at 3.6 µM; 360,000 tested, 0.12% active; AID 588354, 2011;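 active = inhibition above the campaign mean plus 3 SD, with each screening campaign given its own cutoff, cut at about 60% in these data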
# NCOA3 inh: SRC3 coactivator transcriptional activity inhibitors, primary screen, cell-based, luminescence. Nuclear receptor coactivator 3 (Homo sapiens), Q9Y6Q9. HEK293 GAL4-SRC3 luciferase reporter. inhibition, % at 3.6 µM. 360,000 tested, 0.17% active. AID 588352, 2011;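 active = inhibition above a per-campaign cutoff, the mean of all compounds plus 3 SD, cut at about 60% in these data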;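 note: higher means less SRC3-driven luciferase light from the GAL4 reporter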
# Gli-Sufu block: Gli-Sufu pathway antagonists, primary screen, luciferase luminescence, Sufu-KO-LIGHT cells, uHTS. Sufu-KO-LIGHT fibroblasts, Gli luciferase reporter luminescence. inhibition, % at 5 µM. 340,000 tested, 0.74% active. AID 588413, 2011;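 active = inhibition above about 55%, limit read from the data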
# NCOA2 inhibitor: inhibition of GAL4-SRC2 driven luciferase reporter, primary screen, SRC2 inhibitor project, cell-based, luminescence; Nuclear receptor coactivator 2 (Homo sapiens), Q15596; inhibition, % at 9 µM; HEK293 GAL4-SRC2 luciferase reporter; AID 651957, 2012; 370,000 tested, 0.17% active;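 active = inhibition above the mean inhibition of all tested compounds plus 3 SD, set per campaign, cut at about 52% in these data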
# NR5A2 inv ag: LRH-1 (NR5A2) inverse agonists, primary screen, cell-based, luminescence, HEK293T, StAR-luciferase reporter; 360,000 tested, 0.13% active; inhibition, % at 3.6 µM; Nuclear receptor subfamily 5 group A member 2 (Homo sapiens), O00482; LRH-1 transfected, 24 h;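 active = inhibition above the mean inhibition of all tested compounds plus 3 SD, cut at about 73% in these data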
# Numbers stand for hits; . = inactive; / = no result given.
SMILES,COUP-TFII inh,SRC1 inh,NCOA3 inh,Gli-Sufu block,NCOA2 inhibitor,NR5A2 inv ag
CO/N=C/NC(=O)N1OC[C@@H]2COc3ccc4ccccc4c3[C@@H]21,.,.,.,.,.,.
Cc1ccc(NC(=O)C2CC(=O)N(Cc3ccccc3)C2)cc1S(=O)(=O)N1CCCCCC1 (stereo not drawn),.,.,.,.,.,.
O=C(NCc1ccc(F)cc1)c1cc(S(=O)(=O)N2CCCCC2)ccc1Cl,.,.,.,.,.,.
O=S(=O)(Nc1cc(Sc2cccc3cccnc23)c(O)c2ccccc12)c1ccccc1,.,/,/,/,95,/
O=S(=O)(c1ccccc1Cl)N1CCCC1c1nc(-c2ccccc2Cl)no1 (stereo not drawn),.,.,.,.,.,.
O=S(=O)(Nc1cccc2ncccc12)c1cccs1,/,.,.,87,/,.
Fc1ccc(-[n+]2nc(Nc3ccccc3)sc2-c2c(Cl)cccc2Cl)cc1,.,.,.,.,.,.
CCOc1ccc(NC(=O)CCN2CCN(S(=O)(=O)c3ccc(F)cc3)CC2)cc1,.,.,.,.,.,.
Cc1ccccc1NC(=O)/C=C/c1ccc([N+](=O)[O-])s1,/,.,.,79,/,.
Cc1nc2c(O)c3c(c(O)c2nc1C)C1C=CC3CC1,.,89,91,.,62,95
Cc1ccc(S(=O)(=O)Nc2cccc3cccnc23)cc1,.,.,.,63,.,.
CN(C)c1ccc(C=c2c3ccccc3n3c2c2ccccc2[n+]3C)cc1,51,.,.,.,.,73
CN(Cc1ccco1)C(=O)[C@@H](Cc1ccccc1)NC(=O)[C@H]1O[C@@H](n2ccc(=O)[nH]c2=O)[C@H](O)[C@@H]1O,.,/,/,/,.,/
CCOC(=O)c1c(C)n(C)c2ccc(O)c(CN3CCN(C)CC3)c12,.,.,.,.,.,.
C#CC(=O)N(c1ccc(OC)cc1OC)C(C(=O)NC1CCCC1)c1cccs1 (stereo not drawn),.,.,.,57,.,.
COC(=O)c1cccc(Cn2ccc3ccc(-c4ccc5ccn(C(=O)C6CC6)c5c4)cc32)c1,.,/,/,/,.,/
O=C1CC(=O)OC(c2ccc([N+](=O)[O-])cc2)O1,/,.,78,/,/,.
CN(C)c1ccc(C=c2c3cc(O)ccc3n3c2cc(-c2ccccc2)[n+]3C)cc1,.,.,.,72,.,.
Nc1ncc([N+](=O)[O-])c(N2CCCCCC2)n1,.,65,.,.,.,.
Cc1nnsc1C(=O)N/N=C/c1ccc2ccccc2c1O,.,81,84,86,.,.
C=C1C(=O)OC2C1CCC(C)C1C=CC(=O)C12C (stereo not drawn),.,.,.,.,.,.
Cc1ccc(S(=O)(=O)Nc2cc(Cl)c(O)c3ncccc23)cc1,.,.,.,69.0,.,.
Cc1cc(C)c2sc(NNC(=O)c3ccc(S(=O)(=O)N4CCc5ccccc5C4)cc3)nc2c1,.,70.5,80.5,.,.,.
Nc1nc(N)c2c(ccc3c2ccn3Cc2cccc([N+](=O)[O-])c2)n1,.,65,64,/,.,.
O=C(NCc1ccccc1)[C@@H]1CCCN1C(=O)[C@H]1CCCN1C(=O)c1ccc(Cl)c(Cl)c1,.,/,/,/,.,/
SMILES,COUP-TFII inh,SRC1 inh,NCOA3 inh,Gli-Sufu block,NCOA2 inhibitor,NR5A2 inv ag
COc1ccc(C(=O)Nc2cccc(S(=O)(=O)N(C)C)c2)cc1S(=O)(=O)N1CCOCC1,.,.,.,.,.,.
O=C(O)CCCCCCCCCCC1CCC(O)C1O (stereo not drawn),41,.,.,.,.,.
C=CCCN1[C@@H](Cc2ccccc2)COc2ccccc2S1(=O)=O,.,/,/,/,.,/
Cc1cc(=O)[nH]c(NN=Cc2cc(Br)ccc2O)n1,.,.,.,76.2,.,.
CCOC(=O)[C@@]12CCC3=C1N(CCC3)C(=O)[C@H](CC(=O)NCCC(C)C)C2,.,/,/,/,.,/
COc1ccc(S(=O)(=O)NCc2cccnc2)cc1,.,.,.,.,.,.
O=S(=O)(c1ccc(Cl)cc1)N1CCCC1c1nc(-c2ccc(Cl)cc2)no1 (stereo not drawn),.,.,.,.,95,.
